{"source": "the antibiotic and cytotoxicity screens of Wong et al. (2023)", "note": "Screen size: about 39,000 compounds; about 3,300 (8.5%) were called active. The list comes from a sample in which actives are over-represented; it also holds similar structures and randomly drawn compounds.", "data": [{"system": "HepG2", "experiment": "cytotoxicity call (relative viability < 0.9)", "conditions": "10 µM", "values": [{"smiles": "COc1ccc(S(=O)(=O)Nc2ccc3c(c2)C(=O)N([C@@H](C)CO)C[C@@H](C)[C@H](CN(C)S(=O)(=O)c2ccccc2)O3)cc1", "cytotoxicity call": "inactive"}, {"smiles": "CCS(=O)(=O)Nc1ccc2c(c1)C(=O)N(C)[C@@H]1CC[C@@H](CC(=O)NCc3ccc(OC)cc3)O[C@H]1CO2", "cytotoxicity call": "inactive"}, {"smiles": "C[C@H]1CN([C@@H](C)CO)S(=O)(=O)c2ccc(C#Cc3ccncc3)cc2O[C@H]1CN(C)C(=O)C1CCC1", "cytotoxicity call": "inactive"}, {"smiles": "C[C@@H]1CCCCO[C@H](CN(C)Cc2ccncc2)[C@H](C)CN([C@@H](C)CO)C(=O)c2cc(NC(=O)Nc3ccc(C(F)(F)F)cc3)ccc2O1", "cytotoxicity call": "active"}, {"smiles": "CC(C)NC(=O)N(C)C[C@H]1Oc2ccc(NS(=O)(=O)c3ccc(F)cc3)cc2C(=O)N([C@@H](C)CO)C[C@H]1C", "cytotoxicity call": "inactive"}, {"smiles": "O=C(c1ccccc1O)N1CCOCC1", "cytotoxicity call": "inactive"}, {"smiles": "C[C@@H]1CCCCO[C@H](CN(C)Cc2ccc(Cl)c(Cl)c2)[C@@H](C)CN([C@H](C)CO)C(=O)c2cc(NS(=O)(=O)c3cccs3)ccc2O1", "cytotoxicity call": "active"}, {"smiles": "COc1ccc(-c2cnc3c(c2)C(=O)N([C@@H](C)CO)C[C@@H](C)[C@H](CN(C)C(=O)Cc2ccccn2)O3)cc1", "cytotoxicity call": "inactive"}, {"smiles": "COc1ccc(C[C@@H]2c3cc(OC)c(OC)cc3CC[N@+]2(C)CCC(=O)OCCCCCOC(=O)CC[N@@+]2(C)CCc3cc(OC)c(OC)cc3[C@H]2Cc2ccc(OC)c(OC)c2)cc1OC", "cytotoxicity call": "active"}, {"smiles": "COC[C@@H]1c2nnn(C)c2CCN1S(=O)(=O)c1cn(C)cn1", "cytotoxicity call": "inactive"}, {"smiles": "C[C@H](CO)N1C[C@H](C)[C@H](CN(C)Cc2cncnc2)Oc2cc(C#CC3CCCC3)ccc2S1(=O)=O", "cytotoxicity call": "inactive"}, {"smiles": "CC(C)Cc1ccc([C@@H](C)c2nc(-c3cccs3)no2)cc1", "cytotoxicity call": "inactive"}, {"smiles": "Cc1noc(C)c1S(=O)(=O)Nc1ccc2c(c1)C(=O)N([C@H](C)CO)C[C@H](C)[C@H](CN(C)C(=O)Nc1ccc(C(F)(F)F)cc1)OCCCC[C@@H](C)O2", "cytotoxicity call": "inactive"}, {"smiles": "C[C@H](CO)N1C[C@H](C)[C@@H](CN(C)CC2CCCCC2)Oc2ccc(NC(=O)Nc3ccc(C(F)(F)F)cc3)cc2C1=O", "cytotoxicity call": "inactive"}, {"smiles": "C[C@@H]1CN([C@H](C)CO)C(=O)c2cc(NC(=O)Nc3ccc(F)cc3)ccc2O[C@H]1CN(C)Cc1ccc(Oc2ccccc2)cc1", "cytotoxicity call": "active"}]}]}
